# Compounds with a hit are over-represented: about 7.8% of the library has one in this group of screens.
# Lassa entry inh: qHTS for Inhibitors of binding or entry into cells for Lassa Virus. Lassa virus pseudotype entry inhibition, cell reporter. Potency, µM (series often up to 37.9 µM), without a hit: top-dose activity change, negative = inhibition, actives largely listed as inhibitors. 300,000 tested, 1.2% active. AID 540256, 2011; calls by dose curve; tested in HEK293 cells; further: potency means the concentration at half of the fitted maximal effect; nearly all actives have a fitted effect of over 50% in size
# HCMV antiviral: qHTS Assay for inhibitors of the human cytomegalovirus (HCMV). 410,000 tested, 4.5% active. activity change, negative = inhibition, % at 57.5 µM. HFF cells, HCMV-luciferase reporter, 72 h; stronger effect = lower value. AID 1259415, 2018; in the data active means activity change below about -60%; inconclusive means no clear call, values can overlap the other calls; inactive means above about -39%
#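 Inhibition of viral replication was scored as loss of reporter luminescence in HFFs infected with HCMV-luciferase (MOI 1 PFU/cell) for 72 h; compounds tested at 2 doses, normalized to buffer and Salinomycin controls.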
# VACV mCherry inh: qHTS for Stage-Specific Inhibitors of Vaccinia Orthopoxvirus: mCherry Reporter Primary qHTS | Vaccinia virus mCherry reporter infection, fluorescence | Potency, µM (highest dose often 36.5 µM), inactives show at the highest dose activity change, negative = inhibition, hits mostly inhibitors | 310,000 tested, 0.63% active | AID 720579, 2013; calls by dose curve; tested in A549 cells; further: potency means the concentration at half of the fitted maximal effect; nearly all actives have a fitted effect of over 35% in size
# HCV inh: qHTS Assay for Inhibitors of Hepatitis C Virus (HCV). Huh7.5.1 HCVcc-Cre infection, luciferase reporter, 44 h. Potency, µM (highest dose often 41.8 µM), for inactives: top-dose activity change, negative = inhibition, actives largely listed as inhibitors. 340,000 tested, 3.4% active. AID 651820, 2012; active means well fitted inhibition curve with a large enough effect; inconclusive means small, poorly fitted or top-dose-only effect, or another doubt; inactive means no such curve, though single readings can be large or run the other way; further: potency means the concentration at half of the fitted maximal effect
#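 Whole-lifecycle infectious HCVcc-Cre system; cells 1,000/well, compound then virus (~0.5 moi) added 4 h after plating, 44 h culture. Luciferase read 15 sec following 15 min substrate incubation, room temp.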
# VACV Venus inh: qHTS for Stage-Specific Inhibitors of Vaccinia Orthopoxvirus: Venus Reporter Primary qHTS; 330,000 tested, 0.46% active; Potency, µM (series often up to 36.5 µM), for inactives: at the highest dose activity change, negative = inhibition, most hits filed as inhibitors; AID 720580, 2013; Vaccinia virus Venus reporter expression, fluorescence; calls by dose curve; tested in A549 cells; further: potency means the concentration at half of the fitted maximal effect; nearly all actives have a fitted effect of over 30% in size
# Marburg entry inh: qHTS for inhibitors of binding or entry into cells for Marburg Virus; 300,000 tested, 1.8% active; Marburg virus pseudotyped entry inhibition, cell reporter; Potency, µM (highest dose often 37.8 µM), for inactives: at the top dose activity change, negative = inhibition, hits mostly inhibitors; calls by dose curve; tested in HEK293 cells; further: potency means the concentration at half of the fitted maximal effect
# An asterisk follows results filed as active; i = inactive; ? = inconclusive; . = no result given; ! = not active in a repeat; [ ] = dose if it differs, or a comment. On the % scale 0 is the no-effect control and ±100 the full control effect.
SMILES,Lassa entry inh,HCMV antiviral,VACV mCherry inh,HCV inh,VACV Venus inh,Marburg entry inh
O=Cc1cnc(N2CCN(Cc3ccccc3)CC2)s1,-14.7%[46.1 µM],-63.5*,i,17.1%,-12.1%,12.2%[46.1 µM]
COc1ccc(/C=C/c2cnccn2)cc1OC,.,.,21.9%,.,-12.8%,.
Cc1cccc(NC(=S)N/N=C2\CC(C)(C)Oc3ccc(O)cc32)c1,-9.1%[46.1 µM],-16.2,?,?,-25.9%,4.47µM*
COc1ccccc1CN1CCN(Cc2ccc(Cl)cc2)CC1,0.7%[46.1 µM],?,i,-5.9%,-7.9%,11.2µM*
O=C(c1ccccc1)C(c1ccccc1)c1ccccc1,.,?,-10.3%,-20.2%,-6.1%,.
Cc1oc(-c2ccccc2NC(=O)C2CCC2)nc1CNC(=O)c1ccc(C#CC(C)(C)O)cc1,.,.,-12.0%,.,-9.0%,.
CCOC(=O)c1ccc(-[n+]2c(-c3ccccc3)cc(-c3ccccc3)cc2-c2ccccc2)cc1,.,.,i,0.631µM*,?,.
COc1ccc(CCNC(=O)c2ccc(CNS(=O)(=O)c3cccc(Cl)c3)cc2)cc1OC,?,-6.7,-17.3%,7.94µM*,-28.4%,?
COc1cc(NC(=O)c2cc(OC)c(OC)c(OC)c2)c(OC)cc1NC(=O)CN1CCCCC1,-24.0%,34.3,.,2.51µM*,-5.4%,?
COc1ccccc1CCNC(=O)C1CCN(c2nnc(C)c3c(C)n(-c4ccc(C)cc4)nc23)CC1,?,-93.4*!,14.1µM*,?,10µM*,.
Cc1ccccc1NS(=O)(=O)c1cc(C(=O)Nc2cccc([N+](=O)[O-])c2)ccc1C,11.2µM*,-94.7*,?,?,11.2µM*,?
N#Cc1ccc2c(c1)C[C@]1(c3ccsc3)Oc3c(c(=O)oc4ccc(F)cc34)[C@@H]2O1,?,.,.,.,.,1.5%[14.2 µM]
Cc1cc(C)nc(SCc2cn3c(C)cccc3n2)n1,-5.6%,-12.2,-18.2%,-13.4%,-8.5%,-4.4%
CCc1ccc(-c2cc(C(=O)NN3CCOCC3)c3ccccc3n2)cc1,3.1%,-2.1,.,26.3%,?,1.2%
Cc1ccc(Cn2cc(C=O)c3ccccc32)cc1,?,-29.2,-7.2%,-11.1%,-24.1%,1.41µM*
CNC(=O)C1CC(=O)N(CCc2ccc(C)cc2)C1 (stereo not drawn),5.3%[46.1 µM],-69.5*,-13.5%,14.7%,-6.1%,?
COc1ccc(COn2nnc3ccc(S(=O)(=O)N4CCOCC4)cc32)cc1F,7.5%,-27.3,?,10µM*,?,4.9%[46.1 µM]
Cc1ccc(CCNC(=O)c2ccc(CNS(=O)(=O)c3ccccc3)cc2)cc1,?,3.1,-7.6%,.,-19.3%,10.3%[46.1 µM]
CCOC(=O)c1c(C)oc2nc(C)nc(NCCCN3CCN(c4ccc(F)cc4)CC3)c12,-4.8%[46.1 µM],0.2,i,.,-14.0%,.
COC(=O)C(Cc1ccccc1)N1CCS(=O)(=O)CC1 (stereo not drawn),7.9%,-69.5*,-5.0%,-6.2%,-16.8%,16.6%[46.1 µM]
N#Cc1ncc(Br)cn1,.,.,-21.5%,.,-9.4%,.
O=C(c1ccc(Oc2ccc(C(F)(F)F)cc2[N+](=O)[O-])cc1)N1CCOCC1,?,-82.5*,?,-11.4%,-18.5%,?
CCCN1C(=O)C[C@H](S(=O)(=O)c2ccccc2)[C@H]1c1ccccc1,.,-14.3,.,.,.,.
Cc1ccc(NC(=O)c2c3c(nc4ccccc24)C(=O)N(C2CCCCC2)C3)cc1F,10.7%[46.1 µM],-9.3,?,.,?,.
CN1CCN(Cc2ccc(-c3ccc(Cl)cc3)o2)CC1,0.7%,-9.2,.,14.1µM*,.,?
Cc1cccc(CNC(=O)c2c3n(c(C)cc2=O)-c2ccccc2SC(c2sccc2C)C3)n1 (stereo not drawn),.,.,-1.8%,.,11.6%,.
C#Cc1cccc(Nc2nc(NCCOC)nc3ccsc23)c1,.,13.6,-23.9%,.,-24.6%,.

# High-throughput results from PubChem.
